Laboratory results reported in publication PMC12136788.
Over roughly 24,000 sequences, “enrichment r” has its median near 0.99; the highest 2% begin near 3.7. The sample holds the highest values, similar sequences and a random draw of the others, so the mix is not that of the screen.

T1: UNK ZnF1-3 (human, UniProt Q9C0B0 31-174)
T1 sequence: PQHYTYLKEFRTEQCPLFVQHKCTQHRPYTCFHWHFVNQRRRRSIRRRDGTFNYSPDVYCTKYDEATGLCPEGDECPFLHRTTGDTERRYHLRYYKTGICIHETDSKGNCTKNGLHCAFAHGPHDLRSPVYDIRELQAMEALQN

B1: chrX:131339380:131339381:-_ENSMUSG00000033436_ENSMUST00000035559|mus_hu|FALSE|FALSE (ssRNA)
RNA: GGGAGUUCUACAGUCCGACGAUCACUGAGAAGUUUCUUCAACAUAUCUGGAUUUUCAGCAAAAUUCGAAAGGAUUUUCAAAAUCUCAACCUUGAUUUUUCCACCUCCCUGAGAUAGCAAACGGAAAAAGUUUGCAAUGGAAUUCAACAGAGGAUUGAGCAUCA
B2: chr8:95500983:95500984:-_ENSG00000164944_ENST00000437199|hu_hu|hu_hu_hu_mus_True|58_68 (ssRNA)
RNA: GGGAGUUCUACAGUCCGACGAUCAGAACACAUCUAUCGAGUAAAGGACCGUACAUGACGGCCUCUAACCACUGCCUCCACUAACAACUUUCCUCUCGAGCCUCCACUGCCGCUAUUUGUACUAGCCCAGGACGGUCCCAGGCCCAACAGAGGAUUGAGCAUCA
B3: 37721237_37722996_1653_CDS_ENSG00000082068_ENST00000265107|human|control|control (ssRNA)
RNA: GGGAGUUCUACAGUCCGACGAUCUGCCUUCCGCUGGGUUUUAACCACACAUAAUUUUGCUCCCCUCUGACUCUUGUUGGGGUCGUAAUAGACUUUAGCCAAUCCAUUUCCAGUUCCAACCAUGAUCUGGUUCAGCUUUGGAUGCAACAGAGGAUUGAGCAUCA
B4: 55795476_55800851_1969_CDS_ENSG00000138041_ENST00000407823|human|control|control (ssRNA)
RNA: GGGAGUUCUACAGUCCGACGAUCCCGCCUCAUAAAGCGAAGGGCACACAAGGCCAGAAAAGUGUGCUUUGAAUUCAUCAAGACCAAGACUCUUCUUAGCAAGUCCUUGUUCAUAAUAUAGUUUUUUAUGUGAUAUGUGUGAUGCAACAGAGGAUUGAGCAUCA
B5: chr19:8913615:8913616:-_ENSMUSG00000071658_ENSMUST00000096259|mus_hu|mus_mus_mus_hu_False|1_98 (ssRNA)
RNA: GGGAGUUCUACAGUCCGACGAUCAGGGUACCAAAACACCCUGCCUCAAAUGGGUGCCCCACCCAGUAGGGAGUUGCAGCUGAAAGUAUCUGAUGCAGAAGCAGUGACUAUACGAAAGGAGGCCCCUGGGGAGGGCCCGAGAUCCAACAGAGGAUUGAGCAUCA
B6: 69202206_69203042_311_CDS_ENSG00000135679_ENST00000462284|human|control|control (ssRNA)
RNA: GGGAGUUCUACAGUCCGACGAUCUGAGGUGGUUACAGCACCAUCAGUAGGUACAGACAUGUUGGUAUUGCACAUUUGCCUGCUCCUCACCAUCCGGGGUUUUCGCGCUUGGAGUCGGGGGUCCCUCAAGACUCCCCAGUUUCCCAACAGAGGAUUGAGCAUCA
B7: 67235911_67236031_3360_3pUTR_ENSMUSG00000036371_ENSMUST00000042990|mouse|control|control (ssRNA)
RNA: GGGAGUUCUACAGUCCGACGAUCAACAUUCAAAAAUCUUAAACAAGAAUUAUCUUACGAUAAUGAAAAAGGGAAACCAAGAAACAUAUAAAGGGGUUCCCACUUGAUUGCUUUUAUCUUUUAGGAAAUGAGCAUGAAAAUAAACAACAGAGGAUUGAGCAUCA
B8: chr1:100327937:100327938:+_ENSG00000162688_ENST00000361915|hu_hu|motif|central (ssRNA)
RNA: GGGAGUUCUACAGUCCGACGAUCUUCUUUUGCAACCCUAAGUCUGCUUUCCCAUUCAUCAAAAGGUCCCAAACACUUAGCGGAAAAUGUCUGAAGAGUAACACAGUCCAAGGGUAGCACAUGAUUAUCAGCACCAACACGUAACAACAGAGGAUUGAGCAUCA
B9: chr3:41281487:41281488:+_ENSG00000168036_ENST00000349496|hu_hu|motif|central (ssRNA)
RNA: GGGAGUUCUACAGUCCGACGAUCCUACGAGAGACUUAAAAAACAGUUACUGCAAAAAAAAAAAAAAAAAAAAAAAAAGAGCGGCUUCAAAGCAAGCAAAGUCAGUACCAUUACAGAUAUUCUUAAAAAAAAAAAAAAAAAAAUCAACAGAGGAUUGAGCAUCA
B10: chr1:38489359:38489360:+_ENSG00000183520_ENST00000537711|hu_mus|FALSE|FALSE (ssRNA)
RNA: GGGAGUUCUACAGUCCGACGAUCAGUCAUGAUUACAAAACAGGAAGACCAAGCCAUUUGAAUUAAUAAAAUCUGAAGUUAUUACAAAAGACAGGAGGAAAAGAUAAUAAUUCUUUUCGAUACAGAAUGCUGAGGCUUAAUUUUCAACAGAGGAUUGAGCAUCA
B11: chr5:122939345:122939346:-_ENSMUSG00000029467_ENSMUST00000031423|mus_mus|FALSE|FALSE (ssRNA)
RNA: GGGAGUUCUACAGUCCGACGAUCCUUUCUGUCCUGUCGAUACACUUUGCCCAUUUCAGGCUCAUAUUCCUUAAGAGCUUCUAUUGCAUUUUCAGCAUUUCUUUCCUGCCACACACCCACGAUUGCAUUGGCUACCAAGAUAAGCAACAGAGGAUUGAGCAUCA
B12: chr1:135503150:135503151:-_ENSMUSG00000090553_ENSMUST00000166915|mus_hu|motif|central (ssRNA)
RNA: GGGAGUUCUACAGUCCGACGAUCUUCUGCAUCAUCUAAUACAAGGUUCAUAUACUCAUCAAAACCAAUGAUACAGCCUUCGGUCCGCAUAUUCACUUGCUCAUAGAGCCACACCUGAAUCCGCGAUCUCUGAAAUAAUCAUAACAACAGAGGAUUGAGCAUCA
B13: chr1:130270616:130270617:-_ENSMUSG00000026356_ENSMUST00000027602|mus_hu|FALSE|FALSE (ssRNA)
RNA: GGGAGUUCUACAGUCCGACGAUCGUAAUGGUAAUUAAAAGCCAUUUCAAUGUCCAAACCAACAAACUCAGUUAGAUGUCUAUGGGUAUUAGAGUCUUCCGCUCUGAAUACUGGUCCAAUAGAGAAAACCUUCUCAAAAUCAGCCAACAGAGGAUUGAGCAUCA
B14: chr14:31337589:31337590:+_ENSMUSG00000021962_ENSMUST00000022535|mus_mus|motif|central (ssRNA)
RNA: GGGAGUUCUACAGUCCGACGAUCAAUGACCUGUAUCAUAGAAACGAAGACACUUUUCAUUCAAAGAAUAUCUCAAAAUUACGGUUGCUGAAAUAAUCAAAUUCUACAUUAAAAUAUUACCAAACACCAUUACAUGCCAUAAAACAACAGAGGAUUGAGCAUCA
B15: 97946324_97946444_1485_ncRNA_ENSMUSG00000021666_ENSMUST00000159321|mouse|control|control (ssRNA)
RNA: GGGAGUUCUACAGUCCGACGAUCUGAUUCUGAAAUCAUGUAAAUUAAGAUUUGUUAGGCUGUUUUUUUUUUAAAUAAACCAUCUUUUUAUUGAUUGAAUCUUUCUAUCCCUGAAUCAAACACUGAAUCUUUUAUGUGAGCAGCCAACAGAGGAUUGAGCAUCA
B16: chr4:40680069:40680070:+_ENSMUSG00000028410_ENSMUST00000030118|mus_hu|motif|central (ssRNA)
RNA: GGGAGUUCUACAGUCCGACGAUCAAAAUCAGAGCUUUUAUAUUUGCGUUUAUUCUUCAUUUAACUUUUUAAAACACGGCGGUAGUUUAUUAAAACAAAAACAAGAGCAAGUAGUGAGCAUAUUAUGAUUACAGUCCUUCACUCCAACAGAGGAUUGAGCAUCA
B17: 116785305_116785425_2892_3pUTR_ENSMUSG00000055531_ENSMUST00000069168|mouse|control|control (ssRNA)
RNA: GGGAGUUCUACAGUCCGACGAUCAAAAAAUGAAAGAAAGGAAAAAAAAAGAAAAAAAAAUCAGCUGAUUAACUCUAAUCAAGCAUAGAUCAACAAGGUUACAGGAAUACACACACAAUUCCUUGAGCCAUGAAGACAGUGUAACAACAGAGGAUUGAGCAUCA
B18: chr1:58468927:58468928:-_ENSMUSG00000026034_ENSMUST00000148330|mus_mus|mus_mus_mus_hu_False|38_108 (ssRNA)
RNA: GGGAGUUCUACAGUCCGACGAUCAAUCUAUAAUUACGAUGUUCAUUACCUUAGCUAUGUACUUAAUGAACCAAAUUACCCAAACAAAAUAAACAUGUUUACAAAUUAAUGUUAAGAAUUUACAAAGCUGUACAAAAUAACUUACAACAGAGGAUUGAGCAUCA

Biological target: T1, UNK ZnF1-3
Assay: nsRBNS (natural sequence RNA bind-n-seq); RBNS binding buffer (assumed for nsRBNS): 25 mM Tris pH 7.5, 150 mM KCl, 3 mM MgCl2, 0.01% Triton X-100, 500 ug/ml BSA, 20 U/ml SUPERase-In, 4 C; UNK is unkempt and MSI1 is Musashi-1; names of the RNAs are library labels; protein concentration not given here; high values mean tight binding

Binder	binding signal
B1	0.897 enrichment R
B2	1.3 enrichment R
B3	0.501 enrichment R
B4	2.04 enrichment R
B5	1.7 enrichment R
B6	0.532 enrichment R
B7	5.78 enrichment R
B8	1.32 enrichment R
B9	8.09 enrichment R
B10	8.05 enrichment R
B11	0.9 enrichment R
B12	1.18 enrichment R
B13	0.771 enrichment R
B14	0.998 enrichment R
B15	0.66 enrichment R
B16	1.05 enrichment R
B17	4.36 enrichment R
B18	0.436 enrichment R
